DT40 TDP1 CPT: qHTS for Inhibitors of human tyrosyl-DNA phosphodiesterase 1 (TDP1): qHTS in cells in presence of CPT; chicken DT40 Tdp1-/-;hTDP1 cells + 20 nM CPT, ATP luminescence, 48 h; 12% of 420,000 active; Potency, µM (top dose mostly 46.2 µM), for inactives: top-dose activity change, negative = growth inhibition, usual class: inhibitors; note: potency is the fitted concentration of half-maximal effect; nearly all actives have a fitted effect of over 55% in size
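Chicken DT40 Tdp1-/- cells complemented with human TDP1, 400 cells/well, exposed to compounds plus 20 nM camptothecin for at least 48 h at 37 C; viability read as ATP content by CellTiter-Glo luminescence.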
CtBP-E1A inh: qHTS Assay for Inhibitors of the CtBP/E1A Interaction; CtBP / adenovirus E1A interaction (AlphaScreen); AlphaScreen GST-E1A/His-CtBP binding, 1536-well; stronger effect = lower value; activity change, % (test concentration not listed); 0.49% of 340,000 active; AID 651724, 2012; in the data active = activity change below about -65%; inconclusive = mostly about -30% to -63%
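In 5 uL wells, 23 nL compound meets equimolar GST-E1A and His-CtBP (5X stock 125 nM each) for 2 h, 37 °C. Beads (5X, 50 ug/mL) then 1 h, 37 °C, dark.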
TDP1 cell noCPT: qHTS for Inhibitors of human tyrosyl-DNA phosphodiesterase 1 (TDP1): qHTS in cells in absence of CPT; DT40 Tdp1-/- hTDP1 cells, no CPT, ATP luminescence, 48 h; Potency, µM (series often up to 46.2 µM), for inactives: top-dose activity change, negative = growth inhibition, most hits filed as inhibitors; 15% of 420,000 active; AID 686978, 2013; note: potency is the fitted concentration of half-maximal effect; nearly all actives have a fitted effect of over 55% in size
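Camptothecin absent (DMSO only). Human TDP1-complemented DT40 knockout cells, 400 cells/well, 37 °C for minimum 48 hr; ATP measured via CellTiter-Glo, 30 min dark incubation, luminescence.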
Six1-Eya2 blk: qHTS Assay for Inhibitors of the Six1/Eya2 Interaction; AlphaScreen GST-Six1/His-Eya2 binding, biochemical; stronger effect = lower value; activity change, % (test concentration not listed); 0.56% of 360,000 active; AID 651725, 2012; in the data active = activity change below about -65%; inconclusive = mostly about -30% to -63%
Target sequence (O00167 whole entry, looked up): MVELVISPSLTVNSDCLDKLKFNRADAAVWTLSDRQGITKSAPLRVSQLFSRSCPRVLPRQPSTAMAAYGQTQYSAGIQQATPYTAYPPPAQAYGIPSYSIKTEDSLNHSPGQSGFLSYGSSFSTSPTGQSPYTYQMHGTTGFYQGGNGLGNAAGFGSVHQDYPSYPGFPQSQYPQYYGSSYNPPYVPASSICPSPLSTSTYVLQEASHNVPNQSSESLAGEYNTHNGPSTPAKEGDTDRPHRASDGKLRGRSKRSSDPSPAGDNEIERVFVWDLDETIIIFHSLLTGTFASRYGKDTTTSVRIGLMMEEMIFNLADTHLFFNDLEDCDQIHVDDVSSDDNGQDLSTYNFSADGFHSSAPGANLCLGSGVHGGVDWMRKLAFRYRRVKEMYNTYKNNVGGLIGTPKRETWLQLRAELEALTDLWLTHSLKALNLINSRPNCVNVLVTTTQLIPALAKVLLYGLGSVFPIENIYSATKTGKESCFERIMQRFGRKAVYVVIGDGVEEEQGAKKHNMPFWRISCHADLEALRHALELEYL
Target sequence (Q15475 whole entry, looked up): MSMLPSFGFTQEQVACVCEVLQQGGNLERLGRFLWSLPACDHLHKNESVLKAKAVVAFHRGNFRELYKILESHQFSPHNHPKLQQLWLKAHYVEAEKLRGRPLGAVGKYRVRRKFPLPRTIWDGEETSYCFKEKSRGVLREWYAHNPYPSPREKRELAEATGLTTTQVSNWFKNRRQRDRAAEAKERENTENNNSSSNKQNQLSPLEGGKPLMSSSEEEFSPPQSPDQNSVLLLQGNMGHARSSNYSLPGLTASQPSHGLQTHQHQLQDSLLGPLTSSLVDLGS
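Homogeneous AlphaScreen proximity assay pairing GST-Six1 with His-tagged Eya2 (added as 5X mix: 250 nM and 500 nM) in 50 mM Tris pH 8.0, 300 mM NaCl, 1 mM TCEP. Glutathione donor and nickel acceptor beads; 1 h, 37 °C, dark.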
TDP1 block: qHTS Assay for Inhibitors of Tyrosyl-DNA Phosphodiesterase (TDP1) | Potency, µM (top dose mostly 130 µM), for the others: top-dose activity change, negative = inhibition, actives largely listed as inhibitors | 0.28% of 350,000 active | Tyrosyl-DNA phosphodiesterase 1 (Homo sapiens), Q9NUW8 | AID 485290, 2010 | recombinant TDP1, AlphaScreen DNA substrate cleavage; note: potency is the fitted concentration of half-maximal effect; nearly all actives have a fitted effect of over 40% in size
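Signal: AlphaScreen proximity between streptavidin donor and anti-FITC acceptor beads on intact substrate. Reaction: Tdp1 1 nM, substrate 15 nM final, 5 min RT after 15 min compound preincubation.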
IL1B secr inh: qHTS for Inhibitors of Inflammasome Signaling: IL-1-beta AlphaLISA Primary Screen; 4.7% of 360,000 active; AID 743279, 2014; activity change, % at 57.5 µM; THP-1 LPS/ATP IL-1B secretion, AlphaLISA, 16 h; stronger effect = lower value; in the data active = activity change below about -50%; inconclusive = mostly about -30% to -49%
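THP-1 cells pretreated 1 hr with compounds (up to 57.5 uM final), then stimulated with LPS (250 ng/mL final) plus ATP (1.25 mM final); secreted IL-1B measured by AlphaLISA after 16 hr, decreased signal indicating inhibition.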
* marks the source's active call; other numbers are inactive results; ? = inconclusive; . = no result given; [ ] = dose if it differs, or a comment. In the library only some 18% were active in any assay of this set; here they are far more common. Unless noted, calls come from the whole dose curve; as a rule, active = well fitted curve in the direction sought with a large enough effect; inconclusive = small, poorly fitted or top-dose-only effect, or another doubt; inactive = no such curve, though single readings can be large; an effect the other way counts as inactive or inconclusive. % is set by controls: 0 for no effect and ±100 for the full control effect.

SMILES	DT40 TDP1 CPT	CtBP-E1A inh	TDP1 cell noCPT	Six1-Eya2 blk	TDP1 block	IL1B secr inh
CCCCOc1ccc(/C=N/NC(=S)Nc2cccc(C)c2C)cc1	?	-1	?	-6	7%	6
Cc1cccc(C(=O)Nc2cccc(C(=O)OCc3cc(=O)n4nc(C(C)C)sc4n3)c2)c1	?	.	15µM*	.	1%	.
CCCCCCCCN1C(=O)N(C)C(N(O)C(=O)NC)C1(C)C (centres undefined)	?	5	?	-2	-2%	17
COC(CNC(=O)c1ccc(N2CCc3ccccc32)c([N+](=O)[O-])c1)OC	?	3	?	?	0%	-15
CCOC(=O)c1cc(-c2ccc(N)cc2)sc1N	18µM*	-26	21µM*	-24	9%	?
Cc1nc(C(=O)N2CCCC(N3CCN(c4ccccc4C)CC3)C2)cs1 (centres undefined)	15µM*	-4	?	4	1%	4
Cc1cccc(NC(=O)CSc2nc(C3CC3)nc3ccccc23)c1	?	-1	?	-3	-6%	-26
CN(C(=O)CSc1nncc2ccccc12)c1ccccc1	-2%	2	-29%	-1	0%	-87*
c1ccc(C2=Nn3c(Cn4nnc5ccccc54)nnc3SC2)cc1	-1%	0	-25%	1	4%	-1
N#Cc1cc2sc3nnc(-c4ccncc4)n3c2cc1C#N	?	-1	10µM*	-14	9%	-83*
Cc1c(N/C(=N/S(=O)(=O)c2cc([N+](=O)[O-])ccc2Cl)c2ccccc2)c(=O)n(-c2ccccc2)n1C	12%	22	3%	2	0%	0
CCN(C(=O)COC(=O)c1c2c(nc3ccccc13)CCC2)c1c(N)n(Cc2ccccc2)c(=O)[nH]c1=O	?	3	-21%	-4	.	?
C/C(=N\NC(=O)COc1ccccc1-c1ccccc1)c1cccnc1	?	1	21µM*	1	2%	19
N#C/C(=C/c1ccc(OCc2ccc(C(=O)O)cc2)cc1)C(=O)Nc1ccccc1	-25%	.	-26%	-3	.	?
Cc1nc2ccccc2c(=O)n1-c1ccc(NC(=O)c2ccc([N+](=O)[O-])cc2)cc1	?	.	?	.	0%	.
COc1ccc(-c2cc3nc(NCCCN(C)C)n(C)c(=O)c3s2)c(C)c1	?	0	?	12	.	-21
Cc1ccc(Nc2nnc(SCC(=O)Nc3ncc(C(F)(F)F)cc3Cl)s2)cc1	-10%	4	-23%	-1	5%	30
COc1cccc(CNc2nc3ccccc3n2CCN2CCCCC2)c1	13µM*	-12	?	-7	8%	-10
C[C@@H](NC(=O)c1nc[nH]c1C(=O)NCc1ccc(CNC(=O)OC(C)(C)C)cc1)c1ccccc1	?	2	23µM*	-10	1%	-16
COc1ccc(C(=O)c2c(C(F)(F)F)oc3c2C(=O)c2ccccc2C3=O)cc1OC	2.3µM*	?	5.8µM*	?	5%	?
C[C@@H](N)C(=O)NC[C@H]1CC[C@H](C(=O)N[C@@H](Cc2ccccc2)C(=O)O)CC1	-20%	-19	6%	4	.	-1
O=c1c(F)cn(C2CCCO2)c(=O)n1Cc1c(Cl)cccc1Cl (centres undefined)	-9%	18	-7%	6	0%	0
C/C(=N\NC(=S)NC1CCCCC1)c1ccc(O)cc1	?	-15	16µM*	?	8%	?
CC1CCCC(NC(=O)COC(=O)C2=COCCO2)C1C (centres undefined)	-9%	-13	?	-7	.	-25
CCOC(=O)N1CCN(C(=O)C[C@@H]2C[C@@]3(C(=O)OCC)CCC=C3N(CCC3=CCCCC3)C2=O)CC1	?	2	?	1	.	0
SMILES	DT40 TDP1 CPT	CtBP-E1A inh	TDP1 cell noCPT	Six1-Eya2 blk	TDP1 block	IL1B secr inh
CC(=O)c1cccc(NS(=O)(=O)c2ccc(C(=O)Nc3ccccc3)cc2)c1	18µM*	-14	12µM*	-7	7%	-12
c1ccc(CN2CCC3CC2c2ccc(N4CCOCC4)cc23)cc1 (centres undefined)	-10%	0	-30%	-12	.	3
Cc1cccc(N2C(=O)CC(N3CCN(Cc4ccc(Cl)cc4)CC3)C2=O)c1 (centres undefined)	?	5	-27%	4	5%	18
CCCc1ccc2oc(C(=O)N(C)CCn3ccnc3C)c(C)c2c1	21µM*	.	13µM*	-1	.	9
CC1(c2nnc(-c3cccc(Cl)c3)o2)CC(c2c(Cl)cccc2Cl)=NO1 (centres undefined)	?	6	?	-20	.	-22
C=COC(=O)CSc1nc(-c2cccs2)ccc1C#N	-22%	11	3%	17	.	34
C=CCn1c(CCNC(=O)c2ccc(Cl)c(Cl)c2)nnc1SCCOc1ccc(OC)cc1	?	-6	26µM*	-22	7%	?
CS(=O)(=O)c1ccc2nc(NC(=O)Nc3cccc(Cl)c3)sc2c1	16µM*	0	23µM*	16	3%	-81*
COc1ccccc1Nc1cc2cc(Br)ccc2c(=O)[nH]1	2.6µM*	3	5.2µM*	1	.	79
Cn1c(=O)c2c(nc(CN3CCCCC3)n2CCCc2ccccc2)n(C)c1=O	?	0	?	15	.	12
Cc1cc(Cl)c(S(=O)(=O)N2CCN(c3ccc(F)cc3)CC2)cc1OCC(N)=O	-25%	-4	-15%	-4	4%	11
COc1ccccc1-c1ncn(Cc2cccc(-c3ccccc3)c2)c1CC(C)C	21µM*	-7	18µM*	-20	.	-91*
O=c1cc(/C=C/c2cccs2)[nH]c2ccccc12	2.6µM*	-1	2.1µM*	-2	2%	0
CC(C)(C)NC(=O)C(c1c[nH]c2ccccc12)N(C(=O)Cn1nnc(-c2ccc(F)cc2)n1)c1cccc(O)c1 (centres undefined)	?	0	21µM*	-14	5%	?
COc1cccc(C(=O)C(=O)N2CCN(C(=O)OCc3ccccc3)CC2)c1	?	-5	?	-8	.	-12
CC1CCC2C(=O)N(c3ccc(NC4CCN(Cc5ccccc5)CC4)c([N+](=O)[O-])c3)C(=O)C2C1 (centres undefined)	?	.	16µM*	?	7%	-13
C[C@@H](N)C(=O)N[C@H]1CCC2C3CC=C4C[C@@H](O)CC[C@]4(C)C3CC[C@@]21C (some centres undefined)	-24%	7	?	-1	.	107
CCCCN(C(=O)c1ccc(-c2ccc([N+](=O)[O-])cc2)o1)c1c(N)n(CCCC)c(=O)[nH]c1=O	?	17	16µM*	-6	-7%	12

Bioassay records from PubChem BioAssay.
